This is a sample that favours compounds with a hit; in the whole collection about 2.8% have one here.
Pol beta inh: qHTS Assay for Inhibitors of DNA Polymerase Beta; Potency, µM (highest dose often 114 µM), without a hit: at the top dose activity change, negative = inhibition, most hits filed as inhibitors; P06746; actives 1.3% (n = 340,000); Pol beta primer extension/strand displacement, fluorescence kinetic; AID 485314, 2010; further: potency means the concentration at half of the fitted maximal effect; on the % scale 0 is the no-effect control and ±100 the full control effect
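Kinetic readout of DNA synthesis with strand displacement by Pol beta. Compound and 10 nM enzyme sit 15 min at room temperature; 50 nM substrate starts the reaction, read immediately and at 10 min.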
Pol eta inh: qHTS for Inhibitors of Polymerase Eta; DNA polymerase eta (Homo sapiens), Q9Y253; recombinant Pol eta, fluorescent DNA replication assay; Potency, µM (titrated, usually from 114 µM), for inactives: top-dose activity change, negative = inhibition, most hits filed as inhibitors; actives 1.2% (n = 390,000); further: potency means the concentration at half of the fitted maximal effect; on the % scale 0 is the no-effect control and ±100 the full control effect
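Pol eta at 10 nM preincubated with compounds 15 min at room temperature; reaction started with fluorescent substrate (50 nM final) and read kinetically at 0 and 10 min.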
Pol kappa inh: qHTS for Inhibitors of Polymerase Kappa. purified Pol kappa, fluorescent DNA synthesis assay, 10 min. AID 588579, 2011. Potency, µM (highest dose often 107 µM), for the others: at the top dose activity, negative = inhibition, actives largely listed as inhibitors. actives 0.53% (n = 400,000); further: potency means the concentration at half of the fitted maximal effect; on the % scale 0 is the no-effect control and ±100 the full control effect
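Fluorescent qHTS in 1536-well format: enzyme (10 nM) and compound sat 15 min at room temperature before 50 nM substrate (final) was added. Signal taken at 0 and 10 min; no-enzyme buffer wells were negative controls.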
POLI inh: qHTS for Inhibitors of Polymerase Iota | AID 588590, 2011 | Pol iota fluorescent replication assay, 10 min | actives 1% (n = 390,000) | DNA polymerase iota (Homo sapiens), Q9UNA4 | Potency, µM (doses to about 115 µM), for inactives: at the top dose activity, negative = inhibition, most hits filed as inhibitors; further: potency means the concentration at half of the fitted maximal effect
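Fluorescent replication assay read twice, at 0 min and 10 min after adding 50 nM (final) substrate. Enzyme (10 nM) and compounds were first incubated 15 min at room temperature; enzyme-free buffer wells were negative controls.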
WRN helicase inh: qHTS for Inhibitors of WRN Helicase. Bifunctional 3'-5' exonuclease/ATP-dependent helicase WRN (Homo sapiens), Q14191. WRN helicase unwinding, fluorescent forked duplex, kinetic. Potency, µM (doses to about 114 µM), for inactives: at the highest dose activity change, negative = inhibition, most hits filed as inhibitors. actives 0.46% (n = 360,000); further: potency means the concentration at half of the fitted maximal effect; on the % scale 0 is the no-effect control and ±100 the full control effect; nearly all actives have a fitted effect of over 55% in size
Target sequence (Q14191 whole entry, looked up): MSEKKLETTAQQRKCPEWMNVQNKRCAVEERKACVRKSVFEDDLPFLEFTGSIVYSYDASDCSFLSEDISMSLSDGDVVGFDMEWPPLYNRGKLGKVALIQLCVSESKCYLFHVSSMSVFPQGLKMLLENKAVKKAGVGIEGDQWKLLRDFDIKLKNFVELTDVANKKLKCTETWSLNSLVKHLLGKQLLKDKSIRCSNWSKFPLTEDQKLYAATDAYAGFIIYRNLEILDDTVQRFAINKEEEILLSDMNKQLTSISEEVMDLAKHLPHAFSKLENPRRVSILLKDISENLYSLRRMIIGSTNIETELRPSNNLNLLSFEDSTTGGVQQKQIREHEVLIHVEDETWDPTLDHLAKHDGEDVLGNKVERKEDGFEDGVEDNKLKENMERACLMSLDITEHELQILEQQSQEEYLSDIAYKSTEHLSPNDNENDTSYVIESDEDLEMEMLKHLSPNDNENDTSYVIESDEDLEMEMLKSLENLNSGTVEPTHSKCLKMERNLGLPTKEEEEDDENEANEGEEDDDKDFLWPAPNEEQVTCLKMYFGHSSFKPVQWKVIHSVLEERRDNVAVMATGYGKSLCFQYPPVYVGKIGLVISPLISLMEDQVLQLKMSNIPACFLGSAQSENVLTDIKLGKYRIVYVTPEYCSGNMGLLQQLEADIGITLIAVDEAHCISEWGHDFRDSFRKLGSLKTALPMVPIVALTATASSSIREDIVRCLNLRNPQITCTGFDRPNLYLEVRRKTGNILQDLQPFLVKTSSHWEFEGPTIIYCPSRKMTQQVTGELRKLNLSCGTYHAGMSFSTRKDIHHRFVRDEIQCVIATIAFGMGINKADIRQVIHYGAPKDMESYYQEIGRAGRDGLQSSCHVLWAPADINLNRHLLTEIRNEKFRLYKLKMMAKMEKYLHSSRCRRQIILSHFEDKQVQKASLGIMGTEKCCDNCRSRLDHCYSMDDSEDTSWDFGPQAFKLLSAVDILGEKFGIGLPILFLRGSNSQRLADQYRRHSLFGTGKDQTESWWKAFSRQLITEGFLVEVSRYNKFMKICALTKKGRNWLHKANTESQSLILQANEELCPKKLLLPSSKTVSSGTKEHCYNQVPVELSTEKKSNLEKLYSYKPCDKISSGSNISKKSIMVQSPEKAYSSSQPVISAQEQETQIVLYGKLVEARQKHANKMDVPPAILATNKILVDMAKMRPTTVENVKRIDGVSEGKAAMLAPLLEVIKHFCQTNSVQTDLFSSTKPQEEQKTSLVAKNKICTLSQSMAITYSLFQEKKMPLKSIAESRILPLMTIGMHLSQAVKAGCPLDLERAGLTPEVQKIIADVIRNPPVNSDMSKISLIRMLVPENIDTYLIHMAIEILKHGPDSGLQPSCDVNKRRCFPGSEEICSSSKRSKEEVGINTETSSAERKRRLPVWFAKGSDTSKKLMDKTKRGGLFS
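WRN at 20 nM final preincubated with compound 15 min at room temperature; reaction started with 100 nM fluorophore/quencher forked duplex oligonucleotide and 2 mM ATP final. Unwinding followed kinetically by red fluorescence (ex 525, em 598 nm).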
PI5P4K alpha inh: qHTS for Inhibitors of phosphatidylinositol 5-phosphate 4-kinase (PI5P4K). PI5P4Kalpha enzyme, ADP-Glo luminescence, 60 min; stronger effect = lower value. max response, %. actives 1.2% (n = 330,000). Phosphatidylinositol 5-phosphate 4-kinase type-2 alpha (Homo sapiens), P48426; active means max response of -50% or lower; inconclusive means between -30% and -50%; inactive means -30% or higher; further: value at the top dose of about 77 µM; on the % scale 0 is the no-effect control and ±100 the full control effect
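Enzyme plus substrate dispensed, test compounds pinned in, then ATP (5 microM final) added. After 60 min at RT, ADP-Glo reagent 1 for 45 min and reagent 2 for 30 min preceded luminescence imaging.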
* marks the source's active call; other numbers are inactive results; u = inconclusive; x = no result shown; [ ] = remark or other dose. Unless noted, the call rests on the fitted dose curve; in most records, active means well fitted curve in the direction sought with a large enough effect; inconclusive means small, poorly fitted or top-dose-only effect, or another doubt; inactive means no such curve, though single readings can be large; an effect the other way counts as inactive or inconclusive.

SMILES	Pol beta inh	Pol eta inh	Pol kappa inh	POLI inh	WRN helicase inh	PI5P4K alpha inh
C[N+]1(C)C2CC[C@H]1CC(OC(=O)C(CO)c1ccccc1)C2 (some centres not stated)	x	-9%	6%	17%	-3%	1
O=c1[nH]c(=S)[nH]c(O)c1N=Nc1cc(S(=O)(=O)Nc2ccc(Cl)cc2)ccc1Cl	x	79µM*	-25%	u	-7%	-59*
N#C/C(=C/c1ccc(O)c(O)c1)C(N)=S	x	x	1.7µM*	x	x	x
CCCCCCCCN=Cc1c(O)[nH]c(=O)[nH]c1=O	-4%	6%	-1%	42%	-2%	-1
C[N+]1(C)[C@@H]2CC[C@H]1CC(OC(=O)[C@@H](CO)c1ccccc1)C2 (some centres not stated)	28%	5%	-2%	u	-11%	-58*
CCC(Oc1ccc(Cl)cc1)C(=O)OC1CC2CCC(C1)N2C (configuration not stated)	x	x	8%[19.4 µM]	x	x	x
O=C1NC(=S)NC(=O)C1=Cc1ccc(Br)s1	9%	22µM*	u	u	u	-85*
ClC1=C(Cl)C(Cl)(C2(Cl)C(Cl)=C(Cl)C(Cl)=C2Cl)C(Cl)=C1Cl	x	x	6.7µM*	x	x	x
O=C(O)c1[nH]n(-c2ccc(S(=O)(=O)O)cc2)c(=O)c1N=Nc1ccc(S(=O)(=O)O)cc1	x	x	-30%	u	x	x
C[C@H](CCC(=O)O)[C@H]1CC[C@@H]2[C@H]3[C@@H](CC[C@@]21C)[C@]1(C)CC[C@H](O)C[C@@H]1C[C@@H]3O	x	x	-6%[12 µM]	x	x	x
CCOc1ccc(NC(=O)c2ccc(NC(=O)COC(=O)Cc3ccccc3)cc2)cc1	22µM*	-14%	-9%	u	-22%[57.1 µM]	-17
CCCCCc1cc(O)c2c(c1)OC(C)(C)C1CC=C(C)CC21 (configuration not stated)	x	x	-2%[19.4 µM]	x	x	x
C[C@@H]1O[C@@H](O[C@@H]2C=C3CC[C@@H]4[C@@H](CC[C@]5(C)[C@H](c6ccc(=O)oc6)CC[C@@]45O)[C@@]3(C)CC2)[C@H](O)[C@H](O)[C@H]1O	x	x	-4%	-9%	x	x
CC1=C2C(=O)C3C(CC=C4C[C@@H](O)CC[C@@]43C)[C@@H]2CC[C@]12O[C@@H]1C[C@H](C)CN[C@H]1C2C (some centres not stated)	x	x	11%[60.1 µM]	x	x	x
O=C1NC(=O)C(=Cc2cccc(OCCOc3ccccc3)c2)C(=O)N1	28%	-1%	-13%	u	-23%	-52*
CC(=O)O[C@H]1C(=O)[C@@]2(C)C([C@H](OC(=O)c3ccccc3)[C@]3(O)C[C@H](OC(=O)[C@H](O)[C@@H](NC(=O)c4ccccc4)c4ccccc4)C(C)=C1C3(C)C)[C@]1(OC(C)=O)CO[C@@H]1C[C@@H]2OC(=O)[C@H](C)NC(=O)c1ccc(-c2c3ccc(=O)cc-3oc3cc(O)ccc23)c(C(=O)O)c1 (some centres not stated)	x	x	4.7µM*	x	x	x
C(=C\c1ccccc1)/CN1CCN(CCOC(c2ccccc2)c2ccccc2)CC1	x	x	0%[19.4 µM]	x	x	x
COCCCNC(=O)c1c(NC(=O)c2ccco2)n(Cc2ccccc2)c2nc3ccccc3nc12	10%	u	-27%	3.2µM*	u	0
O=C1NC(=O)C(=C/C=C/c2coc3ccc(Br)cc3c2=O)C(=O)N1	1.6µM*	x	x	x	x	x
CC(C)[C@@]1(NC(=O)[C@H]2CC3c4cccc5[nH]cc(c45)C[C@H]3N(C)C2)O[C@@]2(O)C3CCCN3C(=O)[C@@H](Cc3ccccc3)N2C1=O (some centres not stated)	x	x	0%[19.4 µM]	x	x	x
O=C1NC(=O)N(Cc2cccs2)C(=O)/C1=C/c1ccc(N2CCOCC2)cc1	-6%	4%	-7%	118%	56µM*	-52*
CC1Oc2cc3c(-c4c(O)cc(O)c5c(O)c6c(cc45)OC(C)C(C)C6=O)c(O)cc(O)c3c(O)c2C(=O)C1C (configuration not stated)	35µM*	7.1µM*	35µM*	4µM*	63µM*	-109*
O=[N+]([O-])c1cccc(C2N3CCCN23)c1 (configuration not stated)	91%	-17%	-1%	17%	3%	1
CN(C)c1ccc(/C=C2\C(=O)NC(=O)N(Cc3ccc(F)cc3)C2=O)cc1	23%	-4%	-5%	19%	-13%	-22
O=c1c2ccccc2nc(/C=C/c2ccc(O)c(O)c2)n1-c1ccccc1	u	18µM*	-19%	u	-9%[11.6 µM]	-26
SMILES	Pol beta inh	Pol eta inh	Pol kappa inh	POLI inh	WRN helicase inh	PI5P4K alpha inh
COC(=O)[C@@H]1C[C@H](OC(C)=O)C(=O)[C@H]2[C@@]1(C)CC[C@H]1C(=O)O[C@H](c3ccoc3)C[C@]21C	x	x	15%[60.1 µM]	x	x	x
COC(=O)C1=C(C(=O)OC)C2OC1c1cc3ccccc3cc12	x	-16%	-18%	10%	40µM*	-15
N#C/C(=C\c1ccc(O)c(O)c1)C(=O)NCCCNC(=O)/C(C#N)=C/c1ccc(O)c(O)c1	0.13µM*	0.11µM*	0.3µM*	0.11µM*	x	x
CN1CCN(c2ccc([N+](=O)[O-])c3no[n+]([O-])c23)CC1	-24%	89µM*	-15%	18µM*	-28%	-11
C=C1CCC(O)C/C1=C/C=C1\CCC[C@]2(C)[C@@H]([C@H](C)CCCC(C)C)CC[C@@H]12 (some centres not stated)	x	x	5%[60.1 µM]	x	x	x
Cc1ccc(/C=C2\C(=O)NC(=O)N(CCc3ccc(F)cc3)C2=O)s1	0%	-1%	-3%	112%	-14%	u
Cc1ccc(NC(=O)COC(=O)/C=C/c2ccco2)cc1S(=O)(=O)N(C)C	u	16µM*	-44%	u	-26%	-30
CNc1ccc2oc(C[C@H]3O[C@]4(CC[C@H]3C)O[C@H]([C@H](C)C(=O)c3ccc[nH]3)[C@H](C)C[C@H]4C)nc2c1C(=O)O	x	x	-14%[19.4 µM]	x	x	x
CCOC(=O)c1ccc(N=C(c2ccccc2)c2c(O)n(C)c(=O)n(C)c2=O)cc1	8%	-14%	-9%	u	-10%	0
CC1CCN(C(=O)c2ncn(C)c2C(=O)N2CCC(C)CC2)CC1	x	-10%	12%	u	6%	-13
CCCCC(=O)N/N=C/c1c(O)n(CCc2ccccc2)c(=O)[nH]c1=O	-30%	-5%	-1%	27%	1%	-58*
C=CCN1C(=O)NC(=O)/C(=C/c2cnc(SC)nc2)C1=O	30%	-2%	-6%	2%	u	-57*
Cc1ccccc1-n1c(C)cc(/C=C2/C(=O)NC(=O)N(Cc3ccco3)C2=O)c1C	-9%	u	u	u	-14%	-30
COc1ccc(-n2c(O)c(/C=C3\C=Nc4ccc(Br)cc43)c(=O)[nH]c2=O)cc1	-13%	-16%	-5%	7.9µM*	-6%[57.1 µM]	-11
O=C1C(=O)C(Cl)=C(Cl)C(Cl)=C1Cl	x	x	x	x	40µM*	-54*
CC1(C)C[C@H]2C=C(C=O)[C@]3(C=O)C[C@]3(C)[C@H]2C1	20µM*	-10%	u	45µM*	-2%	-19
O=C(N/N=C/c1c(O)n(C2CCCCC2)c(=S)[nH]c1=O)c1ccccc1O	6%	-13%	0%	6%	-3%	u
